{
  "source": "the supplement of paper PMC5662767",
  "test_system": "Drosophila S2 cl14 SmoIP sensor cells",
  "assay": "normalized SmoIP GFP fluorescence (untreated unstimulated = 0%, untreated Hh-stimulated = 100%); higher = more Smo activation sensor fluorescence",
  "conditions": "compound concentration: 2 uM, 24 h",
  "key": {"[1]": {"conditions": "stimulation: Hh conditioned medium (+Hh)"}, "[2]": {"conditions": "stimulation: mock conditioned medium (-Hh)"}},
  "note": "Where a name gives a salt, the structure may show the parent alone.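 Further: flow cytometry read-out as median GFP intensity of gated cells, compounds added 30 min before Hh-conditioned or mock medium, mock-treated cells serving as unstimulated baseline.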",
  "data": [
    {"smiles": "Clc1ccc(Nc2nnc(Cc3ccncc3)c3ccccc23)cc1", "note": "[Vatalanib,Dihydrochloride-Salt]", "values": [
      {"measurement": "normalized SmoIP GFP fluorescence", "setting": "[1]", "result": 125, "unit": "%"},
      {"measurement": "normalized SmoIP GFP fluorescence", "setting": "[2]", "result": -9.22, "unit": "%"}
    ]},
    {"smiles": "CN1CCN(S(=O)(=O)c2ccc(-c3cnc(N)c(C(=O)Nc4cccnc4)n3)cc2)CC1", "values": [
      {"measurement": "normalized SmoIP GFP fluorescence", "setting": "[1]", "result": 112, "unit": "%"},
      {"measurement": "normalized SmoIP GFP fluorescence", "setting": "[2]", "result": 1.21, "unit": "%"}
    ]},
    {"smiles": "O=C1NC(=O)/C(=C/c2ccc3nccc(-c4ccncc4)c3c2)S1", "values": [
      {"measurement": "normalized SmoIP GFP fluorescence", "setting": "[1]", "result": 175, "unit": "%"},
      {"measurement": "normalized SmoIP GFP fluorescence", "setting": "[2]", "result": 2.43, "unit": "%"}
    ]},
    {"smiles": "OCCn1cc(-c2ccc3c(c2)CC/C3=N\\O)c(-c2ccncc2)n1", "values": [
      {"measurement": "normalized SmoIP GFP fluorescence", "setting": "[1]", "result": 97.5, "unit": "%"},
      {"measurement": "normalized SmoIP GFP fluorescence", "setting": "[2]", "result": 0.274, "unit": "%"}
    ]},
    {"smiles": "Cc1ccc2nc(NCCN)c3ncc(C)n3c2c1", "values": [
      {"measurement": "normalized SmoIP GFP fluorescence", "setting": "[1]", "result": 137, "unit": "%"},
      {"measurement": "normalized SmoIP GFP fluorescence", "setting": "[2]", "result": -9.4, "unit": "%"}
    ]},
    {"smiles": "C[C@H](NC(=O)[C@@H](O)c1cc(F)cc(F)c1)C(=O)N[C@@H]1C(=O)N(C)c2ccccc2-c2ccccc21", "values": [
      {"measurement": "normalized SmoIP GFP fluorescence", "setting": "[1]", "result": 145, "unit": "%"},
      {"measurement": "normalized SmoIP GFP fluorescence", "setting": "[2]", "result": 9.98, "unit": "%"}
    ]},
    {"smiles": "C=CC(=O)Nc1cc2c(Nc3ccc(F)c(Cl)c3)ncnc2cc1OCCCN1CCOCC1", "note": "[CI-1033(Canertinib)]", "values": [
      {"measurement": "normalized SmoIP GFP fluorescence", "setting": "[1]", "result": 109, "unit": "%"},
      {"measurement": "normalized SmoIP GFP fluorescence", "setting": "[2]", "result": 13.8, "unit": "%"}
    ]},
    {"smiles": "CN(C)CC(=O)Nc1ccc2[nH]c(=O)c3ccccc3c2c1", "values": [
      {"measurement": "normalized SmoIP GFP fluorescence", "setting": "[1]", "result": 113, "unit": "%"},
      {"measurement": "normalized SmoIP GFP fluorescence", "setting": "[2]", "result": -1.97, "unit": "%"}
    ]},
    {"smiles": "Cc1cc(C)nc(NS(=O)(=O)c2ccc(NC(=S)NC(=O)COc3ccc(Br)cc3Cl)cc2)n1", "values": [
      {"measurement": "normalized SmoIP GFP fluorescence", "setting": "[1]", "result": 105, "unit": "%"},
      {"measurement": "normalized SmoIP GFP fluorescence", "setting": "[2]", "result": -4.81, "unit": "%"}
    ]},
    {"smiles": "C=CC(=O)Nc1cccc(Nc2nc(Nc3ccc(N4CCN(C(C)=O)CC4)cc3OC)ncc2C(F)(F)F)c1", "values": [
      {"measurement": "normalized SmoIP GFP fluorescence", "setting": "[1]", "result": 61.9, "unit": "%"},
      {"measurement": "normalized SmoIP GFP fluorescence", "setting": "[2]", "result": 44, "unit": "%"}
    ]},
    {"smiles": "CC(=O)Nc1ccc(NC(=S)NC(=O)c2ccc(C(C)(C)C)cc2)cc1", "note": "[tenovin-1]", "values": [
      {"measurement": "normalized SmoIP GFP fluorescence", "setting": "[1]", "result": 97, "unit": "%"},
      {"measurement": "normalized SmoIP GFP fluorescence", "setting": "[2]", "result": -4.47, "unit": "%"}
    ]},
    {"smiles": "CC(=O)O/N=C1\\C(=O)N(Cc2cc(Cl)ccc2Cl)c2ccc(Cl)cc21", "values": [
      {"measurement": "normalized SmoIP GFP fluorescence", "setting": "[1]", "result": 106, "unit": "%"},
      {"measurement": "normalized SmoIP GFP fluorescence", "setting": "[2]", "result": -2.93, "unit": "%"}
    ]},
    {"smiles": "COC(=O)c1ccc2c(c1)NC(=O)/C2=C(\\Nc1ccc(N(C)C(=O)CN2CCN(C)CC2)cc1)c1ccccc1", "values": [
      {"measurement": "normalized SmoIP GFP fluorescence", "setting": "[1]", "result": 108, "unit": "%"},
      {"measurement": "normalized SmoIP GFP fluorescence", "setting": "[2]", "result": 7.92, "unit": "%"}
    ]}
  ]
}
